The values below come from PubChem BioAssay (Tox21).

SMILES strings stand for the structures. Values without a mark were called inactive. Results filed as inconclusive are left out. The source made the active and inactive calls. Unless noted, the call rests on the fitted dose curve; in most records, active means well fitted curve in the direction sought with a large enough effect in the repeat runs; inconclusive means weak or mixed curves; inactive means no such curve, though single readings can be large; an effect the other way counts as inactive or inconclusive.

Assay [1] deals with Thyrotropin-releasing hormone receptor (Homo sapiens) (UniProt P34981). The experiment in a line: qHTS assay to identify small molecule agonists of the thyrotropin-releasing hormone receptor (TRHR) signaling pathway (AID 1346891; calls by dose curve; further: series mostly up to about 58 µM). In short, it runs like this:
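Agonist-mode intracellular calcium readout: kinetic fluorescence over 3 min at 1 s intervals after compound addition to TRHR-HEK293 cells (18 h seeded, 2 h dye-loaded at 37 C). Fifteen concentrations, triplicates.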
Background: In qHTS, concentration-response curves come from the screen itself.

Assay [2] can be described thus: Caspase-3/7 induction in HepG2 cells by small molecules, qHTS assay (AID 1346978). Further: nearly all actives have a fitted effect of over 15% in size. A digest of the protocol:
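Caspase-3/7 induction was measured by Caspase-Glo 3/7 luminescence (30 min, room temperature) after a 17 hr compound exposure of wild-type HepG2 cells seeded at 2,000 per well and pre-incubated 5 hr.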

Assay [3] can be described thus: Caspase-3/7 induction in CHO-K1 cells by small molecules, qHTS cell viability counter screen (AID 1346979). Further: nearly all actives have a fitted effect of over 35% in size. Further: potency means the concentration at half of the fitted maximal effect. A digest of the protocol:
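Cytotoxicity counter screen: CellTiter-Fluor added to compound-treated wild-type CHO-K1 cells at 16 h (37C, 5% CO2), fluorescence measured 1 h later; same wells as caspase-3/7 measurement.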

Assay [4] can be described thus: Caspase-3/7 induction in CHO-K1 cells by small molecules, qHTS assay (AID 1346980). Further: nearly all actives have a fitted effect of over 15% in size. A digest of the protocol:
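Luminescent Caspase-Glo 3/7 read (30min, room temperature) quantified apoptosis induction. Cells were wild-type CHO-K1, treated with compound for 17hr at 37 C and 5% CO2.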

Assay [5] in a line: Caspase-3/7 induction in HepG2 cells by small molecules, qHTS cell viability counter screen (AID 1346981). Further: nearly all actives have a fitted effect of over 30% in size. Further: potency means the concentration at half of the fitted maximal effect. On activity change, negative = cytotoxicity: series mostly up to about 92 µM. A digest of the protocol: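 Treatment of HepG2 cells with DMSO-delivered compounds ran 16 hr at 37 C following a 5-hr pre-incubation of 2,000 cells/well. CellTiter-Fluor fluorescence, read after 1 hr, served as the viability measure in a qHTS format.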
Assay [6] concerns the target Nuclear receptor subfamily 1 group I member 2 (Homo sapiens) (UniProt O75469). Kind of assay: Human pregnane X receptor (PXR) small molecule agonists, qHTS assay (AID 1346982). Further: nearly all actives have a fitted effect of over 35% in size. Further: potency means the concentration at half of the fitted maximal effect. A digest of the protocol:
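Stable HepG2 line reporting PXR-mediated CYP3A4 expression via luciferase. Treatment: 24 hr with compounds in DMSO at 37 C. Detection: ONE-Glo luminescence.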

The target in assay [7] is Cytochrome P450 2D6 (Homo sapiens) (UniProt P10635). Kind of assay: Cytochrome P450 Family 2 Subfamily D Member 6 (CYP2D6) small molecule antagonists: luciferase reporter qHTS assay (AID 1671196). Further: nearly all actives have a fitted effect of over 50% in size. Further: potency means the concentration at half of the fitted maximal effect. On activity change, negative = inhibition: series mostly up to about 120 µM. A digest of the protocol:
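Chemicals tested for interference with CYP2D6 activity; proluciferin substrate, NADPH regeneration, 1 h at room temperature, luminescent detection.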
For orientation: In a reporter assay the amount or activity of a reporter protein is the signal.

The target of assay [8] is Cytochrome P450 2C19 (Homo sapiens) (UniProt P33261). Kind of assay: Cytochrome P450 Family 2 Subfamily C Member 19 (CYP2C19) small molecule antagonists: luciferase reporter qHTS assay (AID 1671197). Further: nearly all actives have a fitted effect of over 65% in size. Further: potency means the concentration at half of the fitted maximal effect. On activity change, negative = inhibition: series mostly up to about 120 µM. A digest of the protocol:
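Compounds were tested on CYP2C19 activity via proluciferin conversion to luciferin. The 37C, 1 h reaction followed NADPH addition; detection reagent stopped it.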

The target of assay [9] is Cytochrome P450 2C9 (Homo sapiens) (UniProt P11712). Kind of assay: Cytochrome P450 Family 2 Subfamily C Member 9 (CYP2C9) small molecule antagonists: luciferase reporter qHTS assay (AID 1671198). Further: nearly all actives have a fitted effect of over 50% in size. Further: potency means the concentration at half of the fitted maximal effect. On activity change, negative = inhibition: series mostly up to about 120 µM. In short, it runs like this:
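Enzyme-substrate mix preincubated with compound 10 min at room temperature; reaction started with NADPH regeneration solution, 1 h 37C. Luminescent luciferin product read after 20 min detection reagent.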

Assay [10] addresses Cytochrome P450 1A2 (Homo sapiens) (UniProt P05177). Kind of assay: Cytochrome P450 Family 1 Subfamily A Member 2 (CYP1A2) small molecule antagonists: luciferase reporter qHTS assay (AID 1671199). Further: nearly all actives have a fitted effect of over 50% in size. Further: potency means the concentration at half of the fitted maximal effect. On activity change, negative = inhibition: series mostly up to about 120 µM. In short, it runs like this: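 Read-out is luminescence from luciferin detection reagent (20 min) proportional to CYP1A2 activity; compounds in DMSO preincubated 10 min with enzyme and proluciferin substrate, then NADPH regeneration solution, 1 h, room temperature.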

The target of assay [11] is Voltage-gated inwardly rectifying potassium channel KCNH2 (Homo sapiens) (UniProt Q12809). Kind of assay: Human Ether-a-go-go-Related Gene (hERG) channel small molecule antagonists: fluorescence cell-based qHTS assay (AID 1671200). Further: nearly all actives have a fitted effect of over 50% in size. Further: potency means the concentration at half of the fitted maximal effect. On activity change, negative = inhibition: series mostly up to about 77 µM. A digest of the protocol:
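Thallium flux as potassium surrogate: FluxOR II dye loaded 1 h at room temperature into hERG-expressing U2OS cells, then stimulus buffer added after 10 min. Kinetic 480 nm excitation/540 nm emission read, 2 min.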
(hERG is a cardiac potassium channel; its block is linked to QT prolongation.)

Assay [12] deals with Cytochrome P450 3A4 (Homo sapiens) (UniProt P08684). The experiment in a line: Cytochrome P450 Family 3 Subfamily A Member 4 (CYP3A4) small molecule antagonists: luciferase reporter qHTS assay (AID 1671201). Further: nearly all actives have a fitted effect of over 50% in size. Further: potency means the concentration at half of the fitted maximal effect. On activity change, negative = inhibition: series mostly up to about 120 µM. A digest of the protocol: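 Recombinant human CYP3A4 converts a proluciferin substrate to luciferin over 1 h at room temperature after NADPH regeneration solution is added (compound preincubated 10 min); detection reagent stops reaction, luminescence read 20 min later as relative units.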

Assay [13] can be described thus: Human pregnane X receptor (PXR) small molecule agonists, qHTS cell viability counter screen (AID 1346977). Further: nearly all actives have a fitted effect of over 50% in size. A digest of the protocol:
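Same-well viability read: CellTiter-Fluor added after 23 hr compound exposure, fluorescence measured 1 hr later. Cells were PXR-Luc HepG2 seeded at 2,000/well in 5% charcoal-stripped FBS medium, rested 5 hr before dosing at 37 C.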
On the % scale 0 is the no-effect control and ±100 the full control effect.

Chain of Voltage-gated inwardly rectifying potassium channel KCNH2 (Homo sapiens) (Q12809 whole entry, looked up): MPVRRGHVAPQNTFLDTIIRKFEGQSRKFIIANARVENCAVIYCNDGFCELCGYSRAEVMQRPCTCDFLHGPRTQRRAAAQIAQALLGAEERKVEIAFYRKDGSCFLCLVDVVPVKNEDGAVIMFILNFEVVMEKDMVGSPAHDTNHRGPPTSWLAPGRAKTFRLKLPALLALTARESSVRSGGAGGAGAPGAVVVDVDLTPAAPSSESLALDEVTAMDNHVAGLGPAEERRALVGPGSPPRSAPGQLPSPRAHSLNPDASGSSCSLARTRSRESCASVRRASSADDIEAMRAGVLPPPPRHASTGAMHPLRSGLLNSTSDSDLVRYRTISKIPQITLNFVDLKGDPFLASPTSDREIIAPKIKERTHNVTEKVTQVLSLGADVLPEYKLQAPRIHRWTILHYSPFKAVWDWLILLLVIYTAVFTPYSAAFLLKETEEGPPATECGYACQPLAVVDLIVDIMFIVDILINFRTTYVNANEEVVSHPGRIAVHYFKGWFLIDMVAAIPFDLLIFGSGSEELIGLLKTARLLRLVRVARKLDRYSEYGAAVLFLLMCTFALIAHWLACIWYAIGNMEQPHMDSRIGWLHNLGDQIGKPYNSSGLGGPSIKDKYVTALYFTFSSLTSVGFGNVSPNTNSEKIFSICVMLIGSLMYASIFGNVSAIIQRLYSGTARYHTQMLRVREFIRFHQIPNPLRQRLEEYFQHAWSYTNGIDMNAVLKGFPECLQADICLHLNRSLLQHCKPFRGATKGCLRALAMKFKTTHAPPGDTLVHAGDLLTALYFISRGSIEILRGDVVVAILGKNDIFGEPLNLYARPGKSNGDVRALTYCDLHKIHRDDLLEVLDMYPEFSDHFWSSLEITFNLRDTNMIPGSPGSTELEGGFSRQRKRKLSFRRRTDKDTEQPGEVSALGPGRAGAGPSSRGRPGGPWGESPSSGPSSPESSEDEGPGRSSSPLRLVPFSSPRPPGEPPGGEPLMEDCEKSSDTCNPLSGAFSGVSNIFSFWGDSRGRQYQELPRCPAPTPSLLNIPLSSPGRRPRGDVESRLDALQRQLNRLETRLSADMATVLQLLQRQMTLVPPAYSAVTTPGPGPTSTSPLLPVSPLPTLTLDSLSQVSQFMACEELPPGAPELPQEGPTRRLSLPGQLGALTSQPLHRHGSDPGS
Chain of Cytochrome P450 2C9 (Homo sapiens) (P11712 whole entry, looked up): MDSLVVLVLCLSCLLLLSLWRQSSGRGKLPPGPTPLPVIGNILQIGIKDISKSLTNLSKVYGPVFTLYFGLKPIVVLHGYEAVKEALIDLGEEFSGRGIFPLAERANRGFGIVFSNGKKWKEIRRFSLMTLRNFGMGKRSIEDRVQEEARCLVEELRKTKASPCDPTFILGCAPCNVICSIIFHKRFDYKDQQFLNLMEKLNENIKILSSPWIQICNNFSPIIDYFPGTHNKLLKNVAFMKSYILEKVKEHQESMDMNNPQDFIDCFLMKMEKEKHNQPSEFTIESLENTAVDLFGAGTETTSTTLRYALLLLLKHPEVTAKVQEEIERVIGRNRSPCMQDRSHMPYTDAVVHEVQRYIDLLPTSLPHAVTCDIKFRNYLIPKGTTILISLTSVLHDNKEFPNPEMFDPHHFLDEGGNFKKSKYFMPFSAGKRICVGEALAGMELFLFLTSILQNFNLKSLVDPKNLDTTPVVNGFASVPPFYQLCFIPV
Chain of Cytochrome P450 3A4 (Homo sapiens) (P08684 whole entry, looked up): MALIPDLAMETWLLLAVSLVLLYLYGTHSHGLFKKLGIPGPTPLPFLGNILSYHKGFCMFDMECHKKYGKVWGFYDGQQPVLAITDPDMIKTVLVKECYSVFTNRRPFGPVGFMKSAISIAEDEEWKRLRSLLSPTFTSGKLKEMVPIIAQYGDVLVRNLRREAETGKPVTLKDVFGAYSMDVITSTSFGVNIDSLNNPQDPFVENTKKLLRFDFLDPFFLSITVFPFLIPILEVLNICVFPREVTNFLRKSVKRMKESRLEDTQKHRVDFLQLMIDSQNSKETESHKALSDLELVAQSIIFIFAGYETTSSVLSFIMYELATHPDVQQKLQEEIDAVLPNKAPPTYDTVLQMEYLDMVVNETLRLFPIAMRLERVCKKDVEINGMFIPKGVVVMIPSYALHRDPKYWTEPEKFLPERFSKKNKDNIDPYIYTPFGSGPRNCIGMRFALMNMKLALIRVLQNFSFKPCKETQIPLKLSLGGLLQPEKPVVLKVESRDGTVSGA
Chain of Nuclear receptor subfamily 1 group I member 2 (Homo sapiens) (O75469 whole entry, looked up): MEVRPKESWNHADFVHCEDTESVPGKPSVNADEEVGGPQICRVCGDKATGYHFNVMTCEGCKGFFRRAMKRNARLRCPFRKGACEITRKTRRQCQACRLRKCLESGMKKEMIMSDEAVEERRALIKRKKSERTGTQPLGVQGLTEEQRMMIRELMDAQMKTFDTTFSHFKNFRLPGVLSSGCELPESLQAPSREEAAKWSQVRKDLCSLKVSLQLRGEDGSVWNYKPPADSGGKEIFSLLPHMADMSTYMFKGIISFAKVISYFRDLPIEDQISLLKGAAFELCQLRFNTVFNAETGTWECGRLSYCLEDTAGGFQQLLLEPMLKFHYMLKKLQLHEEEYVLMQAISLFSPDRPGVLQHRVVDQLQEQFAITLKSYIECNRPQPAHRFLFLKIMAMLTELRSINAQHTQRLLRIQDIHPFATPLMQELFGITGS
Chain of Cytochrome P450 2D6 (Homo sapiens) (P10635 whole entry, looked up): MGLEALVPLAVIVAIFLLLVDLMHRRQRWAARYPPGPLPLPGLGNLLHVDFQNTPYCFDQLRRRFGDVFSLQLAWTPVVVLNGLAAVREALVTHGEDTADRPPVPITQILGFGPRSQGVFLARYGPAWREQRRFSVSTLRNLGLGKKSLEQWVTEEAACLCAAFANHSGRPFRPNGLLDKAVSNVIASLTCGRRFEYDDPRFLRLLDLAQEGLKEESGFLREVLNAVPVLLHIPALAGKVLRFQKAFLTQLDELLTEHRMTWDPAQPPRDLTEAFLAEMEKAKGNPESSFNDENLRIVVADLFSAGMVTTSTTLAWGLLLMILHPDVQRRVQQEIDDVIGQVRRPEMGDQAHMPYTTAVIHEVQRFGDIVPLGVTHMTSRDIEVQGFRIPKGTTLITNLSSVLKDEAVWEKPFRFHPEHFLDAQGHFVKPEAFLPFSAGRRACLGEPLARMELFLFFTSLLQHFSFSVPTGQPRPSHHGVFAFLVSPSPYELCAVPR
Chain of Cytochrome P450 1A2 (Homo sapiens) (P05177 whole entry, looked up): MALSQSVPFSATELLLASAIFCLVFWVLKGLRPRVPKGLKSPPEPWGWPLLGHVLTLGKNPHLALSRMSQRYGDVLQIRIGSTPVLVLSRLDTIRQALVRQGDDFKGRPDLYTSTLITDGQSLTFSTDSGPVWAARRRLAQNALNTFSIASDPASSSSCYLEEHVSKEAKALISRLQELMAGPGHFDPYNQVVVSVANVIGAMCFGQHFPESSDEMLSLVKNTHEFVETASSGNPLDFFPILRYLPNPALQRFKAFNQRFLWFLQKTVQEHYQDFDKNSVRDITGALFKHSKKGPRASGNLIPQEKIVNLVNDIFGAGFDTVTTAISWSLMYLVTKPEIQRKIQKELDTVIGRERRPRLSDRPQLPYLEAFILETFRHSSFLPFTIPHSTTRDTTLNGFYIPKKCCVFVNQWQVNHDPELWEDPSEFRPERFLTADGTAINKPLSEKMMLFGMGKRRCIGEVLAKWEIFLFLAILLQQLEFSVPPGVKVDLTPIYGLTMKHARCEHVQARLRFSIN
Chain of Thyrotropin-releasing hormone receptor (Homo sapiens) (P34981 whole entry, looked up): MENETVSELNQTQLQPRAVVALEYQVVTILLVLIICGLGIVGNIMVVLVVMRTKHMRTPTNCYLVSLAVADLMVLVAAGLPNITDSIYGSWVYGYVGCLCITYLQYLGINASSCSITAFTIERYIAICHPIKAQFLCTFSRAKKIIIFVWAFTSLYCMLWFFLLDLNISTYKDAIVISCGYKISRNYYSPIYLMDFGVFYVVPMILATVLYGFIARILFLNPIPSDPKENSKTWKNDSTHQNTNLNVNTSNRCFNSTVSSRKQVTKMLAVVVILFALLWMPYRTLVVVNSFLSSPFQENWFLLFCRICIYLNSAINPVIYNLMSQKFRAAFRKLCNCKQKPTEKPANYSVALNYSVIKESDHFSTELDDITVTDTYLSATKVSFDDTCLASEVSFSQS
Chain of Cytochrome P450 2C19 (Homo sapiens) (P33261 whole entry, looked up): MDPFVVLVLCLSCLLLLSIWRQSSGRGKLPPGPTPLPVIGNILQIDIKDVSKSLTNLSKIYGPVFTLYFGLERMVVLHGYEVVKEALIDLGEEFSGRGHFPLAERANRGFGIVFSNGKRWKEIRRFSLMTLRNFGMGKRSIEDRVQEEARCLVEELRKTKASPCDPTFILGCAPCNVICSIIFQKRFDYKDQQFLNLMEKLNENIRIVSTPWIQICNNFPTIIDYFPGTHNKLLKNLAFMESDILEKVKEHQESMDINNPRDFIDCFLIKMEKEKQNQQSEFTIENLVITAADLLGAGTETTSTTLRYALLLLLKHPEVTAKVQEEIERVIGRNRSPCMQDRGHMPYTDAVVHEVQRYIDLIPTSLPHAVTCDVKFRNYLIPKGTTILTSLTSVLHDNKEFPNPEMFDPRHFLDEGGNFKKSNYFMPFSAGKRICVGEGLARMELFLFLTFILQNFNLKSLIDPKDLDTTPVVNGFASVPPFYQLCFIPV

For the compound `Cc1c(C2(c3cc(Br)c(O)c(Br)c3C)OS(=O)(=O)c3ccccc32)cc(Br)c(O)c1Br`, the compound was called inactive in assay [1] and in assay [4]. The Potency result in assay [2], in [6] and in [11] was “inactive” in each case. For the same compound, the Potency in assay [3] was 16.7 µM (active); in assay [5] it was 18.8 µM (active); in assay [7], 24.4 µM (active); in [8], 15.4 µM (active); in assay [9], 10.9 µM (active); in assay [10], 13.7 µM (active). Moreover, the Potency in assay [12] is 27.4 µM (active).
For the compound `SCCc1cnccn1`, the result in [1] and in [4] was inactive. The Potency result in assay [13], in assay [5], in [6], in [7], in assay [11] and in [12] was “inactive” in each case. Further, the Potency was 31.7 µM (active) in assay [8] and 35.6 µM (active) in assay [10].
As for `CC(CCc1ccc(O)cc1)NCCc1ccc(O)c(O)c1` (stereo not given), the compound was classed as inactive in assay [1] and in assay [4]. For the same compound, the Potency entry in [13], in assay [5], in [6], in assay [8], in assay [10] and in assay [12] was “inactive” throughout. Also, the Potency in assay [7] is 15.5 µM (active); in assay [11], 13.4 µM (active).
For the compound `CCCCCCCCCCCSCC(=O)O`, the result in assay [1] and in [4] was inactive. In addition, the Potency result in assay [2], in assay [3], in assay [5], in [6], in [10] and in assay [11] was “inactive” in each case. Besides, the Potency result in assay [12] was “inactive”. Besides, the Potency is 31.7 µM (active) in [7] and 71 µM (active) in assay [9].
As for `COc1ccc(-c2cc(=S)ss2)cc1`, the call in assay [1] and in assay [4] was inactive. The Potency entry in assay [2], in [5] and in assay [11] was “inactive” each time. The Potency was 29.8 µM (active) in assay [3], 9.77 µM (active) in assay [8] and 0.911 µM (active) in assay [10].
As for `CCCCCCCCCCCCCOC(=O)CCSCCC(=O)OCCCCCCCCCCCCC`, the figures for the activation in [1] and in [6] were 0.934% [at 11.8 µM] and 3.58% [at 19 µM], respectively. For the same compound, the values for the activity change, negative = cytotoxicity in assay [13] and in assay [5] were -0.253% [at 19 µM] and 6.29% [at 19 µM], respectively. The caspase-3/7 activation in assay [4] was 0.789% [at 19 µM]. For the same compound, the results for the activity change, negative = inhibition in [7] and in [11] were -6.54% [at 23.6 µM] and -9.44% [at 15.8 µM], respectively. Besides, the Potency in assay [8] is 10.6 µM (active).
As for `Nc1nc(-c2ccc([N+](=O)[O-])cc2)cs1`, the result in [1] and in assay [4] was inactive. For the same compound, the Potency result in [13], in [7] and in assay [11] was “inactive” in each case. Further, the figures for the Potency in [6], in assay [8] and in assay [10] were 9.79 µM (active), 3.6 µM (active) and 5.08 µM (active), respectively.
For `CCC(CO)(CO)CO`, in assay [1], the compound was classed as inactive. Besides, the Potency entry in [13], in assay [3], in assay [5], in [6], in assay [7] and in assay [8] was “inactive” each time. Besides, the Potency result in assay [9], in assay [10] and in assay [11] was “inactive” each time.
For `CC(C)C(=O)OCCOc1ccccc1`, the outcome in [1] and in assay [4] was inactive. Further, the Potency entry in assay [2], in assay [3], in assay [5], in assay [6], in [7] and in assay [11] was “inactive” throughout. Also, the Potency entry in [12] is “inactive”. The Potency in assay [8] was 39.9 µM (active); in [9] it was 39.9 µM (active); in assay [10], 31.7 µM (active).
Consider `Cc1ccc2c(c1)CCCN2`, for which the outcome in assay [1] and in [4] was inactive. The Potency entry in assay [2], in assay [3], in assay [5], in assay [11] and in assay [12] was “inactive” each time. Besides, the Potency is 28.3 µM (active) in assay [7], 39.9 µM (active) in assay [8], 39.9 µM (active) in [9] and 3.17 µM (active) in [10].
